From publication PMC5540273 (PLoS ONE, 2017)

What was measured:
Conditions in all cases: concentration: 1 μM,replicates: in singlicate; n = 1
PIK3C2G = test system: PIK3C2G
PIK3CA = test system: PIK3CA
PIK3CB = test system: PIK3CB
PIK3CD = test system: PIK3CD
PIK3CG = test system: PIK3CG
PIK4CB = test system: T1, PIK4CB
T1 construct: gene PI4KB

PIKFYVE = test system: PIKFYVE
PIM1 = test system: PIM1
PIM2 = test system: PIM2
PIM3 = test system: PIM3
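Further: KINOMEscan kinase panel screen.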

| SMILES | %Inh (PIK3C2G) [%] | %Inh (PIK3CA) [%] | %Inh (PIK3CB) [%] | %Inh (PIK3CD) [%] | %Inh (PIK3CG) [%] | %Inh (PIK4CB) [%] | %Inh (PIKFYVE) [%] | %Inh (PIM1) [%] | %Inh (PIM2) [%] | %Inh (PIM3) [%] |
| --- | --- | --- | --- | --- | --- | --- | --- | --- | --- | --- |
| O=C(Nc1cccc(Oc2ccc3nccn3n2)c1)Nc1cccc(C(F)(F)F)c1 | 0 | 0 | 0 | 5 | 18 | 0 | 0 | 0 | 10 | 0 |
| CCCC(=O)Nc1n[nH]c2ncccc12 [SB-601436] | 0 | 0 | 0 | 0 | 7 | 12 | 0 | 0 | 0 | 0 |
| COc1cc2c(Nc3ccc(NC(=O)c4ccccc4)cc3)ncnc2cc1OCCCN1CCOCC1 [GSK301329] | 0 | 0 | 0 | 0 | 0 | 0 | 0 | 0 | 0 | 0 |
| COC(=O)c1cccc(NC(=O)NC2CCN(c3ccnc(NCc4ccc(F)cc4)n3)CC2)c1 [GSK1379860] | 0 | 0 | 0 | 61 | 0 | 0 | 57 | 0 | 0 | 0 |
| Cl.c1ccc(Oc2ccc(Nc3ccnc4cc(-c5ccc(CN6CCNCC6)o5)ccc34)cc2)nc1 [GW567142] | 0 | 0 | 0 | 0 | 10 | 0 | 0 | 0 | 0 | 2 |
| Cl.Nc1n[nH]c2cc(-c3ccccn3)ccc12 [GSK2189892] | 0 | 0 | 0 | 0 | 0 | 0 | 0 | 0 | 0 | 0 |
| C[C@@H](Oc1cc(-n2cnc3cc(-c4ccncc4)ccc32)sc1C(N)=O)c1ccccc1Cl [GSK479719] | 0 | 0 | 0 | 0 | 0 | 0 | 27 | 0 | 0 | 0 |
| Cn1cc(-c2cccc3c(N)c(C(N)=O)nnc23)cn1 | 26 | 0 | 0 | 20 | 18 | 16 | 0 | 0 | 0 | 0 |
| Nc1nccc(-c2ccc3c(N)n[nH]c3c2)n1 [GSK1034945] | 0 | 5 | 0 | 3 | 2 | 0 | 0 | 9 | 0 | 7 |
| COC(=O)c1cccc(NC(=O)NC2CCN(c3ccnc(Nc4cc(OC)c(OC)c(OC)c4)n3)C2)c1 (stereo not shown) [GSK1379767] | 0 | 0 | 9 | 35 | 21 | 47 | 28 | 17 | 0 | 0 |
| Cc1cccc(-c2nc(Nc3ccncc3)c3sccc3n2)n1 [GW869641] | 40 | 33 | 28 | 46 | 23 | 31 | 86 | 27 | 3 | 13 |
| COc1cc(Nc2nccc(N3CCC(NC(=O)c4cccc(C#N)c4)C3)n2)cc(OC)c1OC (stereo not shown) [GSK1379751] | 0 | 0 | 0 | 0 | 0 | 3 | 9 | 0 | 0 | 0 |
| CCNCC(Cc1ccccc1)NC(=O)c1cc(Br)c(-c2ccnc3[nH]ccc23)s1.Cl.Cl (stereo not shown) [GSK1383280] | 0 | 0 | 0 | 0 | 0 | 12 | 0 | 22 | 0 | 5 |
| N#Cc1cccc(C(=O)NC2CCN(c3ccnc(Nc4ccc(F)cc4)n3)C2)c1 (stereo not shown) [GSK1379708] | 0 | 0 | 0 | 0 | 0 | 0 | 0 | 0 | 0 | 0 |
| CN(c1ccccc1CNc1nc(Nc2ccc3c(c2)CC(=O)N3)ncc1C(F)(F)F)S(C)(=O)=O | 0 | 0 | 0 | 0 | 0 | 0 | 38 | 0 | 0 | 0 |
| CC(=O)Nc1ccc(-c2cc3ncnc(SCC(=O)O)c3s2)cc1 | 0 | 0 | 26 | 5 | 1 | 0 | 38 | 10 | 48 | 22 |

| SMILES | %Inh (PIK3C2G) [%] | %Inh (PIK3CA) [%] | %Inh (PIK3CB) [%] | %Inh (PIK3CD) [%] | %Inh (PIK3CG) [%] | %Inh (PIK4CB) [%] | %Inh (PIKFYVE) [%] | %Inh (PIM1) [%] | %Inh (PIM2) [%] | %Inh (PIM3) [%] |
| --- | --- | --- | --- | --- | --- | --- | --- | --- | --- | --- |
| CC(C(=O)NC1CCN(c2ccnc(Nc3ccc(F)cc3)n2)C1)c1ccc(Cl)cc1 (stereo not shown) [GSK1379713] | 0 | 0 | 0 | 15 | 0 | 0 | 9 | 9 | 0 | 0 |
| NC(=O)Nc1sc(-c2ccc(F)cc2)cc1C(N)=O [GW789449] | 19 | 0 | 0 | 30 | 1 | 18 | 22 | 0 | 0 | 0 |
| Cn1ccc2ncnc(Oc3ccc(NC(=O)Nc4cncc(C(F)(F)F)c4)c(Cl)c3)c21 | 0 | 0 | 0 | 0 | 0 | 0 | 0 | 3 | 1 | 0 |
| CN(c1ccc2c(c1)nc(NCc1ccc(F)cc1)n2C)c1ccnc(Nc2ccc(CS(C)(=O)=O)cc2)n1.Cl [GW813244] | 0 | 27 | 0 | 0 | 0 | 0 | 0 | 18 | 49 | 15 |
| Cc1ccc(C(=O)Nc2ccc(Oc3ccc4nc(NC(=O)C5CC5)cn4c3)c(F)c2)c(=O)n1-c1ccccc1 | 0 | 0 | 0 | 0 | 0 | 0 | 14 | 1 | 0 | 0 |
| CS(=O)(=O)c1cccc(CNc2nc(Nc3ccc4c(c3)[C@@H]3C[C@@H]4CNC3=O)ncc2C(F)(F)F)c1 | 0 | 0 | 0 | 0 | 0 | 0 | 24 | 0 | 0 | 0 |
| C[C@@H]1CNc2c(sc3ccc4nc(-c5ccncc5)ccc4c23)C(=O)N1 | 2 | 0 | 0 | 0 | 0 | 0 | 52 | 44 | 69 | 93.1 |
| O=C(Nc1ccc(Oc2ccc3nc(NC(=O)C4CC4)cn3n2)c(F)c1)c1cccn(-c2ccccc2)c1=O | 0 | 0 | 0 | 0 | 0 | 0 | 4 | 5 | 8 | 0 |
| Cc1nnc(-c2ccc3occ(-c4ccc(S(C)=O)cc4)c3n2)o1 (stereo not shown) | 0 | 0 | 8 | 0 | 0 | 0 | 0 | 0 | 3 | 4 |
| CC(C)S(=O)(=O)N1CCN(Cc2ccc3c(c2)nc(NC(=O)c2ccsc2)n3C[C@H](O)c2ccccc2)CC1 [GW635815] | 0 | 0 | 0 | 21 | 0 | 0 | 0 | 8 | 0 | 7 |
| Cc1ccc(CC(=O)N2CCc3cc(-c4cn(C)c5ncnc(N)c45)ccc32)cc1 [GSK2634758] | 4 | 0 | 0 | 36 | 0 | 0 | 1 | 0 | 0 | 0 |
| FC(F)(F)c1cc(Br)cc(Nc2nccc(-c3cnn4ncccc34)n2)c1 [GW810578] | 25 | 3 | 16 | 51 | 10 | 30 | 10 | 25 | 0 | 23 |
| COc1cccc(C2=C(Nc3cccc(Cl)c3)C(=O)NC2=O)c1 [SB-341556] | 0 | 1 | 0 | 0 | 0 | 10 | 0 | 9 | 0 | 0 |
| O=C(NOCC1CC1)c1cc(Br)c(F)c(F)c1Nc1ccc(I)cc1Cl | 0 | 0 | 0 | 0 | 0 | 0 | 41 | 0 | 9 | 1 |
| Cn1ccc2ncnc(Oc3ccc(NC(=O)Nc4cc(C(C)(C)C)on4)c(Cl)c3)c21 | 48 | 5 | 8 | 12 | 4 | 0 | 19 | 1 | 0 | 11 |
